# Out of some 48,000 compounds screened, about 13,000 (27%) showed an effect of 50% or more. The list shows a part of the results.
# Tested on: Wolbachia pipientis
# Assay: Anti-Wolbachia Cell-Based Screen
# Type: functional
# Design: scale not given: in the data most compounds retested in dose-response had high values
# Details: 5 µM
row,SMILES,Percent Effect [%]
1,COc1ccc(C(=O)N2CCN(c3cc(CCN)nc(C)n3)CC2)cc1,-1.227
2,Cc1cc(C(=O)N2CCCC3(CCCN3Cc3cccnc3)C2)[nH]n1 (stereo not drawn),0.008691
3,O=C(O)C(F)(F)F.O=S(=O)(C1CC1)N1C[C@@H]2CN(Cc3cccs3)CCO[C@@H]2C1,9.308
4,O=C(O)C(F)(F)F.O=C(c1ccoc1)N1CCC2(CCC(=O)N2Cc2ccncc2)CC1,2.988
5,Cc1nsc(NC2CC(=O)N(C(C)(C)C)C2)n1 (stereo not drawn),-3.11
6,CC(CNC(=O)Nc1cn[nH]c1)N1CCc2ccccc2C1 (stereo not drawn),-5.86
7,Cc1c(-c2ccncc2)n[nH]c1NC(=O)CCOC(C)C,-12.27
8,Cc1cccc2cc(CNCCCN3CCOCC3)c(=O)[nH]c12,-14.11
9,Cc1cc(NCCO)nc(N2CCCC2)c1C#N,-1.529
10,Cc1cccc(NC(=O)CN2C(=O)CC(C)(C)c3ccccc32)n1,106.1
11,Cc1cc(C[C@@H]2COC[C@H]2NCc2ccccc2C(F)(F)F)on1.O=C(O)CC(O)(CC(=O)O)C(=O)O,-4.697
12,CCC(=O)N(CCN(C)C)Cc1ccc(F)c(F)c1,182.8
13,CCCn1cc(-c2cc(C(=O)N(C)C)c3ccc(C)cc3n2)cn1,103.4
14,CN(C)CC1(O)CCN(S(=O)(=O)c2ccc(F)cc2)C1 (stereo not drawn),-17.25
15,CCOCC1CN(C(=O)CC2=CCCCC2)Cc2nnn(C)c21 (stereo not drawn),41.96
16,CC(NC(=O)NCCc1ccc(Cl)s1)c1ccccn1 (stereo not drawn),158
17,CC(C)(C)c1ncc2c(n1)CN(C(=O)c1ccc3[nH]cnc3c1)C2,-16.99
18,Cc1cc(C)n(CC2CCCN2C(=O)c2ccc3c(c2)OCO3)n1 (stereo not drawn),14.69
19,COc1ccc(CCNC(=O)CC(NC(N)=O)c2ccccc2)cc1 (stereo not drawn),5.015
20,CC(=O)NCc1nn(C)c2c1CN(Cc1ccsc1)C2.O=C(O)C(F)(F)F,-1.224
21,CC1Oc2ccc(S(=O)(=O)NCCCn3ccnc3)cc2NC1=O (stereo not drawn),-3.003

row,SMILES,Percent Effect [%]
1,CC(C)(NC(=O)c1cnc(C(C)(C)C)s1)C(N)=O,-3.596
2,Cc1ccc(N2CC[C@H]3OCC[C@@]3(C(=O)N(C)C)C2)nn1,116.6
3,Cn1c(CN2CCCC(Cn3cc(CCO)nn3)C2)cc2ccccc21 (stereo not drawn),-3.517
4,Cc1cccc(CN2CC3(CCN(C(=O)N(C)C)CC3)OCC2=O)n1.O=C(O)C(F)(F)F,105.7
5,CN(C)C(=O)CCS(=O)(=O)Cc1ccn(-c2cccc(F)c2)n1,-10.5
6,NC(=O)C(CNC(=O)CCc1ccsc1)Cc1ccc(F)cc1 (stereo not drawn),115.1
7,CCOc1ncccc1C(=O)NCCN(CC)C1CC1,-2.077
8,CCS(=O)(=O)NC[C@]12COC[C@H]1CN(CCc1ccccc1)C2.O=C(O)C(F)(F)F,-14.92
9,Cc1cc(CS(=O)(=O)CC(=O)N2c3ccccc3CC2C)no1 (stereo not drawn),4.378
10,COCCn1cnc2c(F)cc(Br)cc2c1=O,109.9
11,Cl.NC(c1ccc(Cl)cc1)c1cccs1 (stereo not drawn),-4.089
12,Cc1ccc(C(=O)N2CCOc3nc(C)ccc32)c(F)c1,-2.508
13,COCCc1noc(Cn2ccc3ncccc3c2=O)n1,-12.09
14,CNC(=O)c1ccc(-c2ccc(CNC(=O)COC)cc2)nc1C,125.2
15,Cc1nc(C2CCN(C(=O)c3cnc(N(C)C)nc3)CC2)c2sccn12,121.8
16,CC(C)CN1CCc2[nH]nc(C(=O)N3CCCC3)c2C1.O=C(O)C(F)(F)F,26.25
17,Cc1cc(C(=O)NC(C)CC(=O)c2cccs2)n(C)n1 (stereo not drawn),104.4
18,c1ccc(-c2nnc(N3CCCC4(CCOC4)C3)s2)cc1 (stereo not drawn),56.2
19,O=C(c1ccncc1)N1CCn2c(nnc2-c2ccccc2)C1,-8.4
20,CS(=O)(=O)N1C[C@H]2CCCN(Cc3nccs3)[C@H]2C1.O=C(O)C(F)(F)F,1.749
21,COc1ncccc1CNC(=O)NCCNC(=O)c1ccco1,0.6647

row,SMILES,Percent Effect [%]
1,Cc1ccc(C(=O)NS(=O)(=O)c2cc(Cl)ccc2Cl)c(=O)[nH]1,0.2464
2,CCS(=O)(=O)CCn1ccc(NC(=O)CCc2cccc(C)c2)n1,-1.723
3,CCn1cc(C(=O)N2CCCC(c3noc(C)n3)C2)cn1 (stereo not drawn),122
4,CC(C)(C)OC(=O)N1CSC[C@@H]1C(=O)NCc1cccc(C#N)c1,-10.68
5,Cc1noc(C)c1CN(C)Cc1nc(N)c2ccccc2n1,-15.35
6,Cc1oncc1C(=O)N1CCCc2c(C#N)nn(C)c2C1,10.9
7,NC(=O)CN1CCCC(c2cncc(Nc3ncccn3)n2)C1 (stereo not drawn),117.4
8,CCS(=O)(=O)N1CCC2(CN(c3cc(OC)ncn3)C2)C1,-9.777
9,CC(=O)NCc1cc(-c2cccs2)n(C2CCCC2)n1,97.9
10,CC(C)CN1CC(c2nc(CCc3ccccc3)n[nH]2)CC1=O (stereo not drawn),6.531
11,Cc1ccc(OCC(=O)NC2(C#N)CCSCC2)cc1C,-7.391
12,CCc1ncnc(N2CCOCC2C2CC2)c1F (stereo not drawn),106.4
13,CSCCCn1ccnc1-c1cccc(C#N)c1,-12.84
14,Cc1cc(Br)oc1C(=O)N1CCCN(CC(N)=O)CC1,-7.615
15,CCc1noc(C)c1C(=O)N1CCCC1Cn1nc(C)cc1C (stereo not drawn),-1.879
16,CC(C)(C(=O)N1CCC(CS(N)(=O)=O)CC1)c1ccccc1F,-25.38
17,Cc1cc(CN(CC(N)=O)CC(C)C)on1,-7.292
18,CC(C)c1ccc(OCn2ccc(C(=O)N3CCCC3)n2)cc1,-7.702
19,O=c1[nH]nc(SCC2CCCCO2)n1C1CC1 (stereo not drawn),3.518
20,CSc1ccc(-c2nc(CN3CCC(NC(C)=O)C3)c(C)o2)cc1 (stereo not drawn),-8.203
21,Cc1ncsc1CN1CCC2(CC1)CC(=O)N(Cc1ccc(Cl)cc1)C2,-0.4744

# From ChEMBL document CHEMBL3988442, “University of Dundee, Small-Polar-MMV Screening Library” (2021)
